Screening data from PubChem.
KCNH2 WT inh = inhibitors of human wildtype KCNH2 potassium channel; Q12809; U2OS, BacMam KCNH2, thallium flux FluxOr; hits give low values; activity change, % at 1.84 µM; hit rate 0.37% among 340,000; AID 720551;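 active = maximum activity change below -70%; inconclusive = maximum activity change between -70% and -50%; inactive = maximum activity change above -50%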
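U2OS cells were transduced with wild-type KCNH2 virus (2.03 x 10^8 / mL) for 4 h at room temperature, then cultured overnight at 37 C. Thallium flux was read with FluxOr dye. Rate constants were normalized to DMSO controls.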
KCNH2 3.1 inh = inhibitors of human KCNH2 3.1 potassium channel isoform; U2OS KCNH2 3.1, thallium flux FluxOr; hits give low values; activity change, % (tested at about 1.8 µM); hit rate 0.95% among 340,000;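 active = maximum activity change below -70%; inconclusive = maximum activity change from -70% to -50%; inactive = maximum activity change above -50%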;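 note: thallium influx rate constant from kinetic fluorescence after stimulation buffer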
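Thallium flux via FluxOr fluorescence (Red40 quencher, 45 min loading) in U2OS cells virally expressing the KCNH2 3.1 isoform (1.77 x 10^8 /mL virus, overnight at 37 C). Rate constants from 2-min kinetic reads post-stimulation, normalised to positive and negative controls.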
Six1-Eya2 blk = blocks human Six1 binding to Eya2; AlphaScreen GST-Six1/His-Eya2 binding, biochemical; hits give low values; activity change, % (test concentration not listed); hit rate 0.56% among 360,000
Target sequence (O00167 whole entry, looked up): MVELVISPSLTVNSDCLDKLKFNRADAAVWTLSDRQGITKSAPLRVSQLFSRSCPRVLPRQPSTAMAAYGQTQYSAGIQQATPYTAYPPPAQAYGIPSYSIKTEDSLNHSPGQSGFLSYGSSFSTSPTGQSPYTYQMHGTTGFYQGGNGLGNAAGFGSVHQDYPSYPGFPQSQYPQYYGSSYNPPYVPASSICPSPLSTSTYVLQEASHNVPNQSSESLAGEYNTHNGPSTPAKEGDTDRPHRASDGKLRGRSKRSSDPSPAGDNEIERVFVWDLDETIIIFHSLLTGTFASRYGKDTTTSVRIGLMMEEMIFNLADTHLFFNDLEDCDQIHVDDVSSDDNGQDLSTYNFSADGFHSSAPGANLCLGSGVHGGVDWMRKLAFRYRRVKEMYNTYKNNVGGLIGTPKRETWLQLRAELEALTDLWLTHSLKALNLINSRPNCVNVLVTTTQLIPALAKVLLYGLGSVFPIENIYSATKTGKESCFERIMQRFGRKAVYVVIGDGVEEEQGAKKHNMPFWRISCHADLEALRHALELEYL
Target sequence (Q15475 whole entry, looked up): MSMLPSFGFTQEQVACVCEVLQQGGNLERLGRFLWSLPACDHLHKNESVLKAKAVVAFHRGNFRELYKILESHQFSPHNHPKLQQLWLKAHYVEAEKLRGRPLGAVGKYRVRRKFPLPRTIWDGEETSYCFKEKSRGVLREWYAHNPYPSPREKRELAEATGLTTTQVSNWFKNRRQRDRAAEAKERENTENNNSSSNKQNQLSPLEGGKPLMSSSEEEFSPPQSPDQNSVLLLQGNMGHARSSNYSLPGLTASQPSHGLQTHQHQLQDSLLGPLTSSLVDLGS
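Homogeneous AlphaScreen proximity assay pairing GST-Six1 with His-tagged Eya2 (added as 5X mix: 250 nM and 500 nM) in 50 mM Tris pH 8.0, 300 mM NaCl, 1 mM TCEP. Glutathione donor and nickel acceptor beads; 1 h, 37 °C, dark.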
CtBP-E1A blk = inhibitors of CtBP/E1A interaction; hit rate 0.49% among 340,000; AlphaScreen GST-E1A/His-CtBP binding, 1536-well; hits give low values; activity change, % (no concentration beside the values)
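Homogeneous bead-based format: GST-tagged E1A captured on glutathione donor beads, His-tagged CtBP on nickel acceptor beads; compounds precede bead addition by 2 h at 37 °C.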
JMJD2E inh = blocks human JMJD2E demethylase activity; hit rate 1.6% among 230,000; Potency, µM (doses to about 57.1 µM), for the others: at the highest dose activity change, negative = inhibition, actives largely listed as inhibitors; JMJD2E catalytic domain, FDH-coupled NADH fluorescence (FDH is formaldehyde dehydrogenase);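 note: potency is the fitted concentration of half-maximal effect; 0% = wells with enzyme and -100% = buffer wells without enzyme; nearly all actives have a fitted effect of over 50% in size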
Starred values were filed as active, the others as inactive; ? = inconclusive; · = no result given. A selection: hits, their analogues and other compounds. The true share with any hit is near 2%. Cut-off read from the data, not from the text of the source, unless noted: active = activity change below about -65%; inconclusive = mostly about -30% to -63%; inactive = weaker than that. Unless noted, % is set by controls: 0 for no effect and ±100 for the full control effect.

SMILES	KCNH2 WT inh	KCNH2 3.1 inh	Six1-Eya2 blk	CtBP-E1A blk	JMJD2E inh
CC1Cc2cc(S(=O)(=O)NCCC(=O)NCc3ccc(F)cc3)ccc2N1C(=O)C1CC1 (stereo unspecified)	-87*	22	4	5	·
O=C(CSc1ccc(-c2ccccc2)nn1)NC1CCCCC1	-12	-1	-4	-10	·
CCc1ccccc1N(C(C)=O)c1nc(CCl)cs1	-14	3	-4	·	-4%
COc1ccc(N2C(=O)c3ccc(C(=O)Nc4cc(OC)ccc4OC)cc3C2=O)cc1	9	-96*	-2	·	·
COc1ccc(-c2cc(C(=O)Nc3ccc(S(=O)(=O)Nc4onc(C)c4C)cc3)c3ccccc3n2)cc1OC	42	-81*	-10	·	?
N#C/C(=C/c1ccc(-c2ccc(S(=O)(=O)N3CCOCC3)cc2)o1)C(=O)NC1CC1	-80*	10	?	?	·
Cc1cc(C)c(CN2CCC(CO)(CCOc3ccccc3)CC2)cc1C	-35	-111*	-5	-9	3%
N#Cc1ccc(S(=O)(=O)N2CCCN(c3ccc(C(F)(F)F)cn3)CC2)cc1	36	-32	-1	7	1%
COc1ccc(N2CCN(C(=O)c3ccc(-c4ccccc4)cc3)CC2)cc1	?	-13	9	1	·
S=C1NCN(Cc2ccco2)CN1c1ccccc1	1	3	1	-1	2%
C[C@H](CO)N1C[C@H](C)[C@@H](CN(C)Cc2ccc(Cl)c(Cl)c2)Oc2c(NC(=O)Cc3ccccc3)cccc2C1=O	-15	-78*	-11	-19	·
COc1ccc(C2=NN(C(=O)CCC(=O)O)C(c3ccccc3)C2)cc1 (stereo unspecified)	3	16	5	-1	·
Cc1ccccc1C(=O)c1cccn1CC(=O)NCCN1CCN(c2cccc(C)c2C)CC1	?	-79*	?	-29	2%
COc1ccc(C2c3[nH]c4ccccc4c3CCN2Cc2cccn2-c2ncccn2)cc1C (stereo unspecified)	?	-79*	-6	26	-1%
O=C(CNC(=O)c1ccncc1)N/N=C/c1cc(Br)ccc1OCc1ccccc1	-7	-5	-24	-19	-25%
COc1ccc(S(=O)(=O)Nc2nc3ccccc3nc2Nc2ccc3c(c2)OCO3)cc1	·	·	·	·	0%
CC1(C)Cc2c(C#N)c(SCCOc3ccccc3)nc(N3CCOCC3)c2CO1	-2	-85*	2	-1	-28%
O=C1c2ccccc2C(=O)N1CSc1nnc(Nc2ccccc2)s1	-1	-105*	5	·	-3%
O=C1/C(=C/c2ccc(C(=O)O)cc2)CCC/C1=C\c1ccc(C(=O)O)cc1	4	-13	-67*	3	13%
Cc1cccc(C)c1NC(=O)CSCC(=O)O	-3	21	14	0	3%
COC(=O)c1cc2c(-c3ccccc3)c(C)c3ccccn3c-2c1C(=O)OC	3	-14	-69*	?	0%
COc1ccc2nc(SCC(=O)NC3CCCCC3C)[nH]c2c1 (stereo unspecified)	-5	26	-2	6	·
COc1ccc(CN2C(=O)c3cccnc3C2Nc2ccc(C)cc2)cc1 (stereo unspecified)	-7	1	-2	-9	?
O=C(NCc1ccco1)C1CC2CCC1C2 (stereo unspecified)	11	1	-70*	?	0%
NC(=O)c1c(NC(=O)Cn2cc([N+](=O)[O-])cn2)sc2c1CCCC2	9	9	-5	-2	4%
SMILES	KCNH2 WT inh	KCNH2 3.1 inh	Six1-Eya2 blk	CtBP-E1A blk	JMJD2E inh
CCCCC[C@H](O)/C=C/[C@@H]1[C@@H](C/C=C\CCCC(=O)OC)[C@@H](O)C[C@H]1O	-9	14	-18	12	4µM*
C=CCn1c(SCC(=O)Nc2ccc3c(c2)OCO3)nnc1-c1cc(Br)ccc1O	-19	-3	-85*	-92*	-13%
CCCCOCCCNS(=O)(=O)c1ccccc1	7	4	-3	-11	0%
O=[N+]([O-])c1cccnc1-n1cnc2ccccc21	2	11	2	·	-3%
CCC(O)(CC)C(=O)N/N=C/c1cc(Br)cc(Br)c1O	-6	1	?	?	?
O=C(Nc1ccc2c(c1)OCCO2)c1cccc2nc3ccccc3nc12	-2	13	?	-68*	3%
O=[N+]([O-])c1ccc(N2CCN(Cc3ccccc3)CC2)c(S(=O)(=O)N2CCOCC2)c1	-43	-73*	?	-23	1%
COc1cc(/C=N\NC(=O)c2sc(N)nc2C)cc(OC)c1OC	-13	23	-82*	-84*	?
COc1c(O)cc2c(c1O)C1OC(CO)C(O)C(O)C1OC2=O (stereo unspecified)	2	-2	-5	4	·
Cc1ccc(C(=O)N2CCN(c3ccc(NC(=O)c4ccc5c(c4)OCCO5)cc3)CC2)cc1	-20	-93*	0	5	·
COc1ccc(C2Nc3ccccc3C(=O)N2Cc2ccco2)cc1COc1ccc([N+](=O)[O-])cc1 (stereo unspecified)	-31	-80*	-10	-8	-10%
O=C(NCc1cccnc1)c1ccccc1-c1nc(-c2ccccc2)no1	2	-7	-7	4	8%
CC(=O)Nc1ccc(C(=O)Nc2nnc(CCc3ccccc3)s2)cc1	6	-14	11	0	·
O=C(Nc1ncccc1O)c1ccc2c(c1)OCCO2	-2	7	-6	0	·
COc1cc(OC)c2c(=O)cc(-c3ccccc3)oc2c1	1	10	0	-4	?
COc1cc(O)c(C(CCN2CCN(c3ccccc3)CC2)c2ccc3c(c2)OCO3)c(OC)c1 (stereo unspecified)	?	-90*	?	?	?
CCOC(=O)c1c(C)[nH]c(C)c1S(=O)(=O)NCC1CCN(Cc2cccc(Cl)c2)CC1	-4	-121*	-18	·	·
CC(=O)Nc1cccc(NC(=O)CSc2nn3c(=O)c(C)nnc3s2)c1	-4	5	-73*	-88*	10%
CN1C[C@@H]2C(c3ccc(Cl)nc3)C3(c4ccc(C#N)cc4)CC2(C3)[C@H]1c1ccccc1 (stereo partly specified)	8	-77*	-18	-9	3%
O=C(CCC(=O)Nc1ccc(F)cc1)N/N=C/c1ccccc1O	-5	5	?	?	25µM*
COc1cc2[nH]c(=S)nc(NCc3ccccc3)c2cc1OC	2	-10	-78*	-82*	·
Cc1ncc(CO)c(/C=N/NC(=O)c2cc(Br)ccc2O)c1O	·	10	?	·	?
CCN1CCN(c2ccc(S(=O)(=O)N3CCCCC3)cc2NC(=O)c2ccc(F)cc2)CC1	4	-11	-4	-1	-3%
CCSc1nc2c(c(=O)[nH]1)C(c1ccccn1)C1=C(CC(C)(C)CC1=O)N2 (stereo unspecified)	2	-15	6	9	?
